Assay [1] concerns the target T1, Ephrin type-B receptor 3 (Homo sapiens) (UniProt P54753).
T1 sequence (whole entry): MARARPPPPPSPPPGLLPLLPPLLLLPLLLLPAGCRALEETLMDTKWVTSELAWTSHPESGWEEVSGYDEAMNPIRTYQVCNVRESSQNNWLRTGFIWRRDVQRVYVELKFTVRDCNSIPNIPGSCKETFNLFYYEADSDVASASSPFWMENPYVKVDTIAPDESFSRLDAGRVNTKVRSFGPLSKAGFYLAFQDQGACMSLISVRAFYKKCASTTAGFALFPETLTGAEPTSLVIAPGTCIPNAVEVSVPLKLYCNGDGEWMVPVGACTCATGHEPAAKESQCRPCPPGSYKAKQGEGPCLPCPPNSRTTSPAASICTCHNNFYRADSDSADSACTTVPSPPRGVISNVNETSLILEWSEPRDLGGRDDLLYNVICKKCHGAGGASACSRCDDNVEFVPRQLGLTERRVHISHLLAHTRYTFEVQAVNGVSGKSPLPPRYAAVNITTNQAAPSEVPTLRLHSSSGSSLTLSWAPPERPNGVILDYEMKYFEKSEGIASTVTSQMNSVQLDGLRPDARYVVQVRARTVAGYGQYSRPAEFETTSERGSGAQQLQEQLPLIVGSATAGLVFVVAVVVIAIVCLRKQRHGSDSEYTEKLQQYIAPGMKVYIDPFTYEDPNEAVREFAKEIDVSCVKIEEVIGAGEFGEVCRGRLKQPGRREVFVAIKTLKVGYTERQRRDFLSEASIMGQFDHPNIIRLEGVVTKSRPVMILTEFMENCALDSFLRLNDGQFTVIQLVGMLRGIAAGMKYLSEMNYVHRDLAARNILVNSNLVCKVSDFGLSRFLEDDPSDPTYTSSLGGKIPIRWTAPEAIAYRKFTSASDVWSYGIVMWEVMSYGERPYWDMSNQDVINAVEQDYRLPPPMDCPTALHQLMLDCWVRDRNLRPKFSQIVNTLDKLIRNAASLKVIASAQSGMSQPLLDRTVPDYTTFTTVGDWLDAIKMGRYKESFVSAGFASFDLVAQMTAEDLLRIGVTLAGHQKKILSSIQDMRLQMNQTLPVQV
The conditions noted are these: at 10 µM.

For assay [2], the target named is T2, Ephrin type-B receptor 4 (Homo sapiens) (UniProt P54760).
T2 sequence (whole entry): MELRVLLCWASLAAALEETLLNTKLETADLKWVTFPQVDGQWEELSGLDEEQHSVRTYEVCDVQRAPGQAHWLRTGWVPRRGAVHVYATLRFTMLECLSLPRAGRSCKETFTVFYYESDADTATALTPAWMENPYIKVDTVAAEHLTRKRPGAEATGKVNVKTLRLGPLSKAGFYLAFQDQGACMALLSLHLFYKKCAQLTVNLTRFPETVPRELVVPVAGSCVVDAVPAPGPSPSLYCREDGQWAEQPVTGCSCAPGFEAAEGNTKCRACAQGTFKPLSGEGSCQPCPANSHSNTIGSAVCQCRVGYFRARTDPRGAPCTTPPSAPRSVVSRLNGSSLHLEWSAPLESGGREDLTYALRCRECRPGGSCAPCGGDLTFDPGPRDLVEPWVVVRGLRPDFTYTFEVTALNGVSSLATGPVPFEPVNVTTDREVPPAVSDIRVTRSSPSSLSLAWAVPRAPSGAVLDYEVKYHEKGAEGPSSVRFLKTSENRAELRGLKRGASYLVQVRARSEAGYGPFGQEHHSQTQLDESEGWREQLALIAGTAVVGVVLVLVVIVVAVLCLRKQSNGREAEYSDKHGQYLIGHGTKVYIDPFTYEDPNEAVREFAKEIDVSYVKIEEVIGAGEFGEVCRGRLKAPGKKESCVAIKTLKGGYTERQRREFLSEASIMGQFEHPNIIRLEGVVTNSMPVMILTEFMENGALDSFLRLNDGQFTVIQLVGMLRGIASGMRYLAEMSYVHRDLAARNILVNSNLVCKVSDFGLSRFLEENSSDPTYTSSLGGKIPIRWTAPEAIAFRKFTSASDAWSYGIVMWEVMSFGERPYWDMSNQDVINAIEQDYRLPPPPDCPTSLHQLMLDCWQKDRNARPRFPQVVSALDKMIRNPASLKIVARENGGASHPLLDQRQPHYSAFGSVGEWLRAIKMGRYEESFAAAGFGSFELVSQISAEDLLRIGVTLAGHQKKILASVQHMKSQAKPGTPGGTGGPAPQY
The conditions noted are these: at 1 µM.

In assay [3] the target is T2, Ephrin type-B receptor 4 (Homo sapiens). The conditions noted are these: at 10 µM.
In assay [4] the target is Focal adhesion kinase 1 (Homo sapiens) (UniProt Q05397). The conditions noted are these: at 1 µM.
Chain of Focal adhesion kinase 1 (Homo sapiens) (Q05397 2-1052 limits assumed): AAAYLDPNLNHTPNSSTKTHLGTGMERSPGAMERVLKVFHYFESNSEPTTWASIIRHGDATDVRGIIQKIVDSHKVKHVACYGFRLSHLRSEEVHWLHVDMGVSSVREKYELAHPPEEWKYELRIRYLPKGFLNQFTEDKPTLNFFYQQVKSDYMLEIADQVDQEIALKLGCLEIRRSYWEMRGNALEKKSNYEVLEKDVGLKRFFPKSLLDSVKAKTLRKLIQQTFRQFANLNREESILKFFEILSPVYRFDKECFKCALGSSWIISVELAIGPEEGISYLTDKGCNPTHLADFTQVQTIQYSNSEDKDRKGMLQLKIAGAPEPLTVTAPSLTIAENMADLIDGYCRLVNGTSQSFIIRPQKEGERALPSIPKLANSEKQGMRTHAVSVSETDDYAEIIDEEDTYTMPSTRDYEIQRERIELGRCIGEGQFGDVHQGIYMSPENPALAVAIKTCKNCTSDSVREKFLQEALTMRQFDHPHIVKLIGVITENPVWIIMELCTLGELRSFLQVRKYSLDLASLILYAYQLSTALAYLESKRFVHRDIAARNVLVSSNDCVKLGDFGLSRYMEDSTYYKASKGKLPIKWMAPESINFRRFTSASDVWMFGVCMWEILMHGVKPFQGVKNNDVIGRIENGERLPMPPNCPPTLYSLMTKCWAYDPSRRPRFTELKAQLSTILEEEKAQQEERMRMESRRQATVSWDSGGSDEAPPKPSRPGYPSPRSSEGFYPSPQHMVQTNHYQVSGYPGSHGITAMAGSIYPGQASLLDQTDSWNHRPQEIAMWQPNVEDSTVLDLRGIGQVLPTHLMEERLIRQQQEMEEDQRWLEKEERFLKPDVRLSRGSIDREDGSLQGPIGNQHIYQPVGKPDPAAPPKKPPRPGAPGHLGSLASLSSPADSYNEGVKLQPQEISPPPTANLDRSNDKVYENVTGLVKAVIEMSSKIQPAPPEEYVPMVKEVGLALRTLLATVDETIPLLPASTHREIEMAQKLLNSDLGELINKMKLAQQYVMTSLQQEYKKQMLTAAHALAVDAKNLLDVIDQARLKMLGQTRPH
Assay [5] shares this target. The conditions noted are these: at 10 µM.
The target in assay [6] is Fibroblast growth factor receptor 1 (Homo sapiens) (UniProt P11362). The conditions noted are these: at 1 µM.
Chain of Fibroblast growth factor receptor 1 (Homo sapiens) (P11362 22-822 limits assumed): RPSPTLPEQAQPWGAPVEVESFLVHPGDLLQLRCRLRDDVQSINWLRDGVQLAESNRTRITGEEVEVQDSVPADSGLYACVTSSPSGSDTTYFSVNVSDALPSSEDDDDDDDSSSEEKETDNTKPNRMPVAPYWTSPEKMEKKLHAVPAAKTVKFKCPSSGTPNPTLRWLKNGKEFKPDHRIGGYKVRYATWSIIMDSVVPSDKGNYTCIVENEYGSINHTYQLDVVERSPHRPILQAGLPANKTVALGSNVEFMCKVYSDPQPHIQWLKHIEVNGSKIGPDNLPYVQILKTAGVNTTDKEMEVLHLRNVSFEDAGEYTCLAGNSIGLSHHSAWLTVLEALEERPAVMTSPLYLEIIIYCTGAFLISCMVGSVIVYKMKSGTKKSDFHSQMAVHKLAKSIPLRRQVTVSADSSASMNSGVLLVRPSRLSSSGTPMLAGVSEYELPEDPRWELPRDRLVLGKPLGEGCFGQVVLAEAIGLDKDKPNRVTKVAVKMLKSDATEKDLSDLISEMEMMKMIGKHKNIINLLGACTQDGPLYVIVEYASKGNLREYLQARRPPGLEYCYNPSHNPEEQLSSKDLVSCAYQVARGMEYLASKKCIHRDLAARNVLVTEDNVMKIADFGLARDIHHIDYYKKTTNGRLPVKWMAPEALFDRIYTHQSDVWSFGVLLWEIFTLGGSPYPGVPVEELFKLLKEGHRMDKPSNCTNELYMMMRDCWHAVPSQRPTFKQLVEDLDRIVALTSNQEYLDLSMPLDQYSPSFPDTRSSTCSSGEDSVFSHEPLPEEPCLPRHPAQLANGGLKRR
Assay [7] shares this target. The conditions noted are these: at 10 µM.
Assay [8] concerns the target Fibroblast growth factor receptor 3 (Homo sapiens) (UniProt P22607). The conditions noted are these: at 10 µM.
For assay [9], the target named is Fibroblast growth factor receptor 4 (Homo sapiens) (UniProt P22455). The conditions noted are these: at 10 µM.
The target in assay [10] is Tyrosine-protein kinase Fer (Homo sapiens) (UniProt P16591). The conditions noted are these: at 1 µM.
Assay [11] addresses T3, Ephrin type-B receptor 2 (Homo sapiens) (UniProt P29323).
T3 sequence (whole entry): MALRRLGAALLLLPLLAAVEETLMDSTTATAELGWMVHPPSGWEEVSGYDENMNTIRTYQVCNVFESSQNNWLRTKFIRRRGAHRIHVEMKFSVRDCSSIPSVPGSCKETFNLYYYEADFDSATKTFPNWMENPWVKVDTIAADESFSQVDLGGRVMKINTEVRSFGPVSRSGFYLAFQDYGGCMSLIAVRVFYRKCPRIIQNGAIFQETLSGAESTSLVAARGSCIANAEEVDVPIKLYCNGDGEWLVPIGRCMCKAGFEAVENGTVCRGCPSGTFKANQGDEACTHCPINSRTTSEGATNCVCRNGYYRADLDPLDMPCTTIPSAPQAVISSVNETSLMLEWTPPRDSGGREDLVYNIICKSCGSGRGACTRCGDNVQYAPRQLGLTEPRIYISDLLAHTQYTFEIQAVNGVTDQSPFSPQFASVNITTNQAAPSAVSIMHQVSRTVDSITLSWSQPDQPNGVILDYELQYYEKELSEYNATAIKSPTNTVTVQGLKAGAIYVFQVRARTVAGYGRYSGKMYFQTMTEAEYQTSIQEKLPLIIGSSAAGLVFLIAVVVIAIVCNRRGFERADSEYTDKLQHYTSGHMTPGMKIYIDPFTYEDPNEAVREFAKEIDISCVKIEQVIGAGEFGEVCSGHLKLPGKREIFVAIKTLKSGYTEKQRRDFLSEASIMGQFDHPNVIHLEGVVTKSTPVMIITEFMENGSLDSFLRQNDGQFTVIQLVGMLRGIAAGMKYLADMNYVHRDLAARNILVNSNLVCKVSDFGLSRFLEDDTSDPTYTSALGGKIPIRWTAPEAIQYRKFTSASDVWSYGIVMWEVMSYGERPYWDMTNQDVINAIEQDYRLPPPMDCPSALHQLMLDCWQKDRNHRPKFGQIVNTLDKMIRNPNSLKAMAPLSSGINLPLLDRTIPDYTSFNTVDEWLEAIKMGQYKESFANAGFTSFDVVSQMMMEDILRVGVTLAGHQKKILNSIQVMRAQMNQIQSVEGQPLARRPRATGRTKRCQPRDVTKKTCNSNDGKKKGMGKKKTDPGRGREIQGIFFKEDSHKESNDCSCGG
The conditions noted are these: at 1 µM.

Assay [12] concerns the target Receptor tyrosine-protein kinase erbB-4 (Homo sapiens) (UniProt Q15303). The conditions noted are these: at 10 µM.
The target in assay [13] is Fibroblast growth factor receptor 3 (Homo sapiens) (UniProt P22607). The conditions noted are these: at 1 µM.
Chain of Fibroblast growth factor receptor 3 (Homo sapiens) (P22607 23-806 limits assumed): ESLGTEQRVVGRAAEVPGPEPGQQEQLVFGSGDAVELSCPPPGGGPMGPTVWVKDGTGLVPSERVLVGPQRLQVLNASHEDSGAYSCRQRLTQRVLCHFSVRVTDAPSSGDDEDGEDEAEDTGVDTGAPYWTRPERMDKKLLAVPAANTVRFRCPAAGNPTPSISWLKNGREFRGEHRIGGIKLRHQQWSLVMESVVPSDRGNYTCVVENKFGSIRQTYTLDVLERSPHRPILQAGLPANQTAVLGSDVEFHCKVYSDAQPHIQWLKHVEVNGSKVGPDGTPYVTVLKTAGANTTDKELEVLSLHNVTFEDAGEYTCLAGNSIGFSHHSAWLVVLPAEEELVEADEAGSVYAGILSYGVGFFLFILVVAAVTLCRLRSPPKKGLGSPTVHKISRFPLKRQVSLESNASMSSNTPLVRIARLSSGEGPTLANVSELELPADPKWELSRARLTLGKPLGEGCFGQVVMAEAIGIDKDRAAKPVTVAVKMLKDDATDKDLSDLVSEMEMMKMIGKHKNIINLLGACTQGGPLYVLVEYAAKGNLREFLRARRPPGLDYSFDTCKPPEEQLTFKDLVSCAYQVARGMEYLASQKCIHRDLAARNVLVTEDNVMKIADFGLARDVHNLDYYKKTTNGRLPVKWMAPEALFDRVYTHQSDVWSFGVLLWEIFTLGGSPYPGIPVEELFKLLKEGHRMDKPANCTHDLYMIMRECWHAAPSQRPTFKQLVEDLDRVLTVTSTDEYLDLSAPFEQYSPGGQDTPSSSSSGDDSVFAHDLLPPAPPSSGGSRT
Assay [14] addresses Fibroblast growth factor receptor 2 (Homo sapiens) (UniProt P21802). The conditions noted are these: at 1 µM.
Assay [15] has the same target. The conditions noted are these: at 10 µM.
The target of assay [16] is T3, Ephrin type-B receptor 2 (Homo sapiens). The conditions noted are these: at 10 µM.
The target of assay [17] is T1, Ephrin type-B receptor 3 (Homo sapiens). The conditions noted are these: at 1 µM.
Assay [18] deals with Receptor tyrosine-protein kinase erbB-4 (Homo sapiens) (UniProt Q15303). The conditions noted are these: at 1 µM.
Chain of Receptor tyrosine-protein kinase erbB-4 (Homo sapiens) (Q15303 whole entry): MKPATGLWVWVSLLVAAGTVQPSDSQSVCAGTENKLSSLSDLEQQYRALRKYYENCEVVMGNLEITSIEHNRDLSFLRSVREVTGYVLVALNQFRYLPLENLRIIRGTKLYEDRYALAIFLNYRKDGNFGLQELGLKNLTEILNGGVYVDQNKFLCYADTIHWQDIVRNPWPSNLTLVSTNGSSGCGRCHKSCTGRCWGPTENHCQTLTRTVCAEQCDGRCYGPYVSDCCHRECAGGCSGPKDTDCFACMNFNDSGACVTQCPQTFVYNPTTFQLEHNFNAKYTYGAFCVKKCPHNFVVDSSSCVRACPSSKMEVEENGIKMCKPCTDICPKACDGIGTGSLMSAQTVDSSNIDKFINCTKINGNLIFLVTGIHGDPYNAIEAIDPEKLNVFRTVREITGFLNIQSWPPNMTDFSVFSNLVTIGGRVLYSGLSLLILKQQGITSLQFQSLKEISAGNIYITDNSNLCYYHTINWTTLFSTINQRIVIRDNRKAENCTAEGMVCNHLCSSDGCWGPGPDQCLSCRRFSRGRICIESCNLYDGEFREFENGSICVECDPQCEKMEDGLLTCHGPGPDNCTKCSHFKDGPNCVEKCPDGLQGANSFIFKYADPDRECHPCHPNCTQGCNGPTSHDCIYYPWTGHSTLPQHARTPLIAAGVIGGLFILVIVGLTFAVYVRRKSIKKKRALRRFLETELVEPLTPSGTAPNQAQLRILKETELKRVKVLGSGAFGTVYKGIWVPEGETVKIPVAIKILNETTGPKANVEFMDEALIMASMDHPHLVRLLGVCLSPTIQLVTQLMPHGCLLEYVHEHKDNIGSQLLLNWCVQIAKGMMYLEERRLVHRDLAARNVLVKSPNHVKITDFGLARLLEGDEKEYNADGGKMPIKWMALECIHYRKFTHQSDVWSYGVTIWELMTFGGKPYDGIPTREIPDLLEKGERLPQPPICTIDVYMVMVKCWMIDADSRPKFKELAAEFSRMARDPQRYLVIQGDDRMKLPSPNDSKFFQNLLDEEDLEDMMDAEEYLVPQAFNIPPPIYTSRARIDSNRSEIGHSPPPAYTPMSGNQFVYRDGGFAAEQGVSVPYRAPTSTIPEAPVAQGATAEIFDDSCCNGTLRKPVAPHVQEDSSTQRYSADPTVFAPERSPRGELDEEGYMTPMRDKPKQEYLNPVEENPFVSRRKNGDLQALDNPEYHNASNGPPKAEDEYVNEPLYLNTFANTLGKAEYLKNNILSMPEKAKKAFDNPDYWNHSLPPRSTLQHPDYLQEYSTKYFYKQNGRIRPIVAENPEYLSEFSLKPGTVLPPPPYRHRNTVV
In assay [19] the target is Fibroblast growth factor receptor 4 (Homo sapiens) (UniProt P22455). The conditions noted are these: at 1 µM.
Assay [20] concerns the target T4, Ephrin type-B receptor 1 (Homo sapiens) (UniProt P54762).
T4 sequence (whole entry): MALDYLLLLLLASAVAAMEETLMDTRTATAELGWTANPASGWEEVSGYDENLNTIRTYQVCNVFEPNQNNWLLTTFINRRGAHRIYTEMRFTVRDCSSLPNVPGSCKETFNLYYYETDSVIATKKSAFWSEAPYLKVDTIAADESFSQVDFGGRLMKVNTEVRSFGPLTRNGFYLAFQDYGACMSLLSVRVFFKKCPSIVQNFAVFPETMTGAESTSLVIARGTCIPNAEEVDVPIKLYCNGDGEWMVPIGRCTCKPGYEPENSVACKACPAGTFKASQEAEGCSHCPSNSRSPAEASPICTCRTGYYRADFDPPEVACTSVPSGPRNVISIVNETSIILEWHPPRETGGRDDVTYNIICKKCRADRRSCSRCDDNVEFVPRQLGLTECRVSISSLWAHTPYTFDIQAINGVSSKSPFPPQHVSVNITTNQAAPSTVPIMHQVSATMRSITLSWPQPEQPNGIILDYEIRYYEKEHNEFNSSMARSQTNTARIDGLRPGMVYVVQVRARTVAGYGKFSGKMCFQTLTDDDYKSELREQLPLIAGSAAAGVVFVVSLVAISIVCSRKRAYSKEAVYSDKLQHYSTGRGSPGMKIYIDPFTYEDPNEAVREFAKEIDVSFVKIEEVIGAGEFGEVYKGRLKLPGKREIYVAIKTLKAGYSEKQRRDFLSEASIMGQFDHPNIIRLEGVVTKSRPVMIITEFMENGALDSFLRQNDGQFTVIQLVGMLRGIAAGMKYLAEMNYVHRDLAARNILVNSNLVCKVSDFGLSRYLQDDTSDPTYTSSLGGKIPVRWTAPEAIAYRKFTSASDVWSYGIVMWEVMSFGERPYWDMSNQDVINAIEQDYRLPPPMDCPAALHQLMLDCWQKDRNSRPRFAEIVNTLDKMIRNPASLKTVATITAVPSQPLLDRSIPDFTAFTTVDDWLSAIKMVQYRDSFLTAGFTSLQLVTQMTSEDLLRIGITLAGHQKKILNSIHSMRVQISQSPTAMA
The conditions noted are these: at 10 µM.

Broadly, the residual activity is the signal under treatment as a percentage of the control signal.

Chain of Fibroblast growth factor receptor 2 (Homo sapiens) (P21802 22-821 limits assumed): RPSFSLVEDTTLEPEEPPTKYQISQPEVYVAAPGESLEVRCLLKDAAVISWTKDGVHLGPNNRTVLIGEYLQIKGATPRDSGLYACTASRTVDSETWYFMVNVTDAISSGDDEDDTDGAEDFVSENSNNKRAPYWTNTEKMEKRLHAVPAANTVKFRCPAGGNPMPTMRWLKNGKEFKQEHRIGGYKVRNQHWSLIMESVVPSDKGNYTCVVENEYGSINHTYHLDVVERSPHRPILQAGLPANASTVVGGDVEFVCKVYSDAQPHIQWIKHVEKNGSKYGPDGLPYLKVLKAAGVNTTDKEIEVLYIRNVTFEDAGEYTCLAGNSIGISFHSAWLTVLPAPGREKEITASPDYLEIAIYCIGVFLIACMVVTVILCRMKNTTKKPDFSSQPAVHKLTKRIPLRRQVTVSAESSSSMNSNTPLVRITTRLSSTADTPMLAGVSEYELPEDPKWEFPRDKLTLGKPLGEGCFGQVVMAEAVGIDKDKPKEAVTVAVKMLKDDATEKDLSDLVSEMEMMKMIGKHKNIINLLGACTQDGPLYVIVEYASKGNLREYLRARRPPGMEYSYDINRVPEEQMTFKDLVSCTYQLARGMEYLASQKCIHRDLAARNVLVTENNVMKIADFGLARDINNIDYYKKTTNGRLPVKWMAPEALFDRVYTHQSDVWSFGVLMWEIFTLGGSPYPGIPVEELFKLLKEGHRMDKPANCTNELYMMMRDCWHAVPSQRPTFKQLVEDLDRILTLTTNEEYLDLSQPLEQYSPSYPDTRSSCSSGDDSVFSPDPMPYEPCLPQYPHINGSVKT

In the case of `O=C(Nc1ccc(Cl)cc1)c1ccccc1NCc1ccncc1`, the residual activity in [1] is 125%; in assay [2] it was 117%; in [3] it was 131%; in [4] it was 143%; in assay [5], 73%; in assay [6], 75%. In addition, the residual activity worked out at 10% in assay [7], 73% in [8], 78% in [9] and 131% in assay [10].
For the compound `O=c1c(-c2ccc(F)cc2)c(-c2ccncc2)[nH]n1-c1ccc(Cl)cc1`, the residual activity in assay [11] was determined as 121%; in assay [12], 34%; in assay [6], 127%; in assay [7], 40%; in assay [13], 123%.
Take `N#C/C(=C\c1ccc(O)c(O)c1)C(=O)NCc1ccccc1`: the residual activity in [1] is 133%; in assay [2], 129%; in [3], 102%; in assay [4], 127%; in assay [14], 103%; in assay [15], 120%.
`CN([C@@H](Cc1ccc(OS(=O)(=O)c2cccc3cnccc23)cc1)C(=O)N1CCN(c2ccccc2)CC1)S(=O)(=O)c1cccc2cnccc12`: the residual activity in [16] is 131%; in [17] it was 116% (inactive); in [4] it was 119%; in assay [7] it was 58%; in [8], 58%.
Take `Nc1ncnc2[nH]nc(Nc3ccc(F)cc3)c12`: the residual activity in [16] was 9%; in assay [17], 123% (inactive); in assay [1], 107%; in assay [2] it was 42%; in [3], 6%; in [18], 18%. Besides, the residual activity in [12] is 11%; in assay [4], 109%; in [14], 91%; in assay [15], 60%; in [13], 113%; in [19], 98%. For the same compound, the residual activity in assay [10] was 98%.
With `N#Cc1c(NC(=O)c2cccc3ccccc23)sc2c1CCCC2`, the residual activity stood at 95% in [20]; 90% in [2]; 94% in [12]; 128% in assay [6]; 88% in assay [7]; 89% in assay [10].
As to `O=S(=O)(c1cccc2cnccc12)N1CCCNCC1`, in assay [7], the residual activity amounted to 81%.
On to `O=C1NC(=O)C(c2c[nH]c3ccccc23)=C1c1c[nH]c2ccccc12`, for which the residual activity stood at 39% in assay [20]; 82% in assay [3]; 73% in [12]; 122% in assay [4]; 44% in assay [5]; 9% in assay [6]. For the same compound, the residual activity in [7] amounted to 1%; in assay [14], 37%; in assay [15] it was 9%; in assay [13] it was 27%; in [8], 4%; in assay [9], 71%.
Regarding `O=C1NC(=O)C(c2cn(CCCn3ccnc3)c3ccccc23)=C1Nc1ccccc1`, the residual activity was 115% in assay [11]; 122% in assay [16]; 114% (inactive) in assay [17]; 148% in assay [1]; 109% in assay [2]; 119% in assay [3]. Moreover, the residual activity in assay [18] came out at 70%; in assay [12], 13%; in assay [4], 119%; in assay [5], 71%; in assay [6] it was 77%; in [7], 17%. Further, the results for the residual activity in assay [14], in [15] and in assay [10] were 113%, 57% and 102%, respectively.
With `Oc1cccc(-c2nc(N3CCOCC3)c3oc4ncccc4c3n2)c1`, the residual activity is 116% (inactive) in [17]; 123% in assay [1]; 144% in [4]; 50% in assay [5]; 97% in [6]; 78% in assay [7]. Moreover, the residual activity stood at 122% in [14], 123% in [15], 99% in [9] and 119% in assay [10].
As to `Nc1nccc(-c2c(-c3ccc(F)cc3)ncn2C2CCNCC2)n1`, the residual activity in assay [2] turned out to be 77%; in assay [3] it was 18%; in assay [12], 66%; in [5], 71%; in [6] it was 119%; in assay [7], 27%. Further, the residual activity in assay [14] came out at 113%; in [15], 67%; in [13] it was 120%; in assay [8], 83%.
